Reference: ChEMBL document CHEMBL1961873, “Compounds: GSK PKIS; Assays: Nanosyn kinase panel” (2012)

Experiments:
[1] = molecular target: T1, Serine/threonine-protein kinase TBK1 (Homo sapiens) (UniProt Q9UHD2); conditions: at 1 µM;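 further: values are mean inhibition of TBK1, screened as part of the GSK published kinase inhibitor set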
T1 sequence (whole entry): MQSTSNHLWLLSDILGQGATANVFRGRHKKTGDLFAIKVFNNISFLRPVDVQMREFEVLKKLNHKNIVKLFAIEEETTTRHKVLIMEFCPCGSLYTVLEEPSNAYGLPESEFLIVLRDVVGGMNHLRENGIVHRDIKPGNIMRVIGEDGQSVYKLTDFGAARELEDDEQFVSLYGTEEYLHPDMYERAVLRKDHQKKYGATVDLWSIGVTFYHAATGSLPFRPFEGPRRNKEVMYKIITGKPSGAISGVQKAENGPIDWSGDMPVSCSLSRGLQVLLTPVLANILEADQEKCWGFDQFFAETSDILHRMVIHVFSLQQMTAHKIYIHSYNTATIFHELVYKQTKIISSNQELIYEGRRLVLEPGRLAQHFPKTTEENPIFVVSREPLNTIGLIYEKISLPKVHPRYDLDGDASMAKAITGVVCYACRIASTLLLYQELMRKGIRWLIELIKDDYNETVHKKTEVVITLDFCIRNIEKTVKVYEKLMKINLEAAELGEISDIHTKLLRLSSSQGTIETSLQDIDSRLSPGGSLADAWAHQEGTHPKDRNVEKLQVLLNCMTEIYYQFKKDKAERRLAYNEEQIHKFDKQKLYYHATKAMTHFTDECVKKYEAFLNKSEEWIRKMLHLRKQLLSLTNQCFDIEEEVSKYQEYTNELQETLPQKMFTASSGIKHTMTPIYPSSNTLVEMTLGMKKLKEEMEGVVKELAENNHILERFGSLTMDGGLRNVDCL

[2] = molecular target: T2, Testis-specific serine/threonine-protein kinase 1 (Homo sapiens) (UniProt Q9BXA7); conditions: at 0.1 µM
T2 sequence (whole entry): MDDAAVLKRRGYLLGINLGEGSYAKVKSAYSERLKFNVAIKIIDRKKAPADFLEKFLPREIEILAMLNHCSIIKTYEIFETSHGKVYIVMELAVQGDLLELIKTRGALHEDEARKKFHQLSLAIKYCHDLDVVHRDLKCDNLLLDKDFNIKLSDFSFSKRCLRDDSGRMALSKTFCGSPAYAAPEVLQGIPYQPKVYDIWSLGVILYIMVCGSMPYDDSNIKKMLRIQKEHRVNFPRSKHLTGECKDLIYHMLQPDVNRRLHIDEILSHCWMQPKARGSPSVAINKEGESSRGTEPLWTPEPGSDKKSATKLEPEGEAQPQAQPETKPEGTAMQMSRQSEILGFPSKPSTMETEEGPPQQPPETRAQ

[3] = molecular target: T2, Testis-specific serine/threonine-protein kinase 1 (Homo sapiens); conditions: at 1 µM
[4] = molecular target: T3, Testis-specific serine/threonine-protein kinase 2 (Homo sapiens) (UniProt Q96PF2); conditions: at 0.1 µM
T3 sequence (whole entry): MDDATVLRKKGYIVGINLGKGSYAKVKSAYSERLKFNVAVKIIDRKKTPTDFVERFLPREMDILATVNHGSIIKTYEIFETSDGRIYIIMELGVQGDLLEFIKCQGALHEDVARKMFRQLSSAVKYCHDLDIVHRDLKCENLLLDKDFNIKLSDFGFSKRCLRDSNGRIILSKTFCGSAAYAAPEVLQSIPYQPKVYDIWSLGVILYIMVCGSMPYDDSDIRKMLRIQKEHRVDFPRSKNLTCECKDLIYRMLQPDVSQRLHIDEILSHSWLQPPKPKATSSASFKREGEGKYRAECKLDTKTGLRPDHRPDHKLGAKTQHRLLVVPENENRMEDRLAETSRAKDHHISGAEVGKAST

[5] = molecular target: T3, Testis-specific serine/threonine-protein kinase 2 (Homo sapiens); conditions: at 1 µM
[6] = molecular target: Casein kinase I isoform alpha (Homo sapiens) (UniProt P48729); conditions: at 0.1 µM
[7] = molecular target: Casein kinase I isoform alpha (Homo sapiens) (UniProt P48729); conditions: at 1 µM
[8] = molecular target: Casein kinase I isoform gamma-1 (Homo sapiens) (UniProt Q9HCP0); conditions: at 0.1 µM
[9] = molecular target: Casein kinase I isoform gamma-1 (Homo sapiens) (UniProt Q9HCP0); conditions: at 1 µM
[10] = molecular target: Casein kinase I isoform gamma-2 (Homo sapiens) (UniProt P78368); conditions: at 0.1 µM
[11] = molecular target: Casein kinase I isoform gamma-2 (Homo sapiens) (UniProt P78368); conditions: at 1 µM
[12] = molecular target: Casein kinase I isoform gamma-3 (Homo sapiens) (UniProt Q9Y6M4); conditions: at 0.1 µM
[13] = molecular target: Casein kinase I isoform gamma-3 (Homo sapiens) (UniProt Q9Y6M4); conditions: at 1 µM
[14] = molecular target: Cyclin-dependent kinase 1 (Homo sapiens) (UniProt P06493); conditions: at 0.1 µM
[15] = molecular target: Cyclin-dependent kinase 1 (Homo sapiens) (UniProt P06493); conditions: at 1 µM
[16] = molecular target: Cyclin-dependent kinase 2 (Homo sapiens) (UniProt P24941); conditions: at 0.1 µM
[17] = molecular target: Cyclin-dependent kinase 2 (Homo sapiens) (UniProt P24941); conditions: at 1 µM
[18] = molecular target: Cyclin-dependent kinase 2 (Homo sapiens) (UniProt P24941); conditions: at 0.1 µM; remark: listed apart in the source
[19] = molecular target: Cyclin-dependent kinase 2 (Homo sapiens) (UniProt P24941); conditions: at 1 µM; remark: listed apart in the source
[20] = molecular target: CDK3/Cyclin E (Homo sapiens) (UniProt P24864+Q00526); conditions: at 0.1 µM;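 further: reported percentages are mean inhibition values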
CDK3/Cyclin E (Homo sapiens), sequence (P24864 whole entry, looked up): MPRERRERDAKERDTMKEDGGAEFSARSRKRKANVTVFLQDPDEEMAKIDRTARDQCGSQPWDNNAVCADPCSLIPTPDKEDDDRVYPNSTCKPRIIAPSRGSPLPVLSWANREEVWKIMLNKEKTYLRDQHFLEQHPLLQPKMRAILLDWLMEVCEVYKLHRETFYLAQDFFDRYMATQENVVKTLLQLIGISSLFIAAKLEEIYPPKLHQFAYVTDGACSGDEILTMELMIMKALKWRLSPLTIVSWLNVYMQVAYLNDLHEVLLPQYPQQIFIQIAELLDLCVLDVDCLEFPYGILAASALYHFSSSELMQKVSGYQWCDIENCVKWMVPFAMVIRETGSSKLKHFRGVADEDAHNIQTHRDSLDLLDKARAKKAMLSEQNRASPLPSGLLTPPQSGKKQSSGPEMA
CDK3/Cyclin E (Homo sapiens), sequence (Q00526 whole entry, looked up): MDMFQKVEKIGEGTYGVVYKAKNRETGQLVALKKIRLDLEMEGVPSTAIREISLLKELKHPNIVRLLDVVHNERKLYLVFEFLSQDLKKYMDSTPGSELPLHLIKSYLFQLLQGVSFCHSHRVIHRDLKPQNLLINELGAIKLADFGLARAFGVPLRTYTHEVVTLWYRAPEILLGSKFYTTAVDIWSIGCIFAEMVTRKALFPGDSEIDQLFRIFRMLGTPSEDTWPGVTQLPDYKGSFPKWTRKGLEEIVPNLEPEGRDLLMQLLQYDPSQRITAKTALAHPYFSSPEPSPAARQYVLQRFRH

Casein kinase I isoform gamma-2 (Homo sapiens), sequence (P78368 whole entry, looked up, canonical isoform): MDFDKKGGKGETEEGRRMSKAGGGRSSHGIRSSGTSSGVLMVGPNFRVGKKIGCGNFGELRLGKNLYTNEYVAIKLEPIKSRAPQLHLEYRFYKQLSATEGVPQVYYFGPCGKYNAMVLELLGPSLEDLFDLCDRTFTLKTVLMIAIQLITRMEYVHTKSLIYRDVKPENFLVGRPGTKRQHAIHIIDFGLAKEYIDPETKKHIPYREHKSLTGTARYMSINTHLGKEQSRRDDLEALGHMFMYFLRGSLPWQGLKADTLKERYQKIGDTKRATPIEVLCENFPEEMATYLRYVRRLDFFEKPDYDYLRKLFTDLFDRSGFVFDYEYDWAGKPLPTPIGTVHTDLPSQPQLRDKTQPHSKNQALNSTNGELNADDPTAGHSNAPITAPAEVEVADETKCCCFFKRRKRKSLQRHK
Casein kinase I isoform alpha (Homo sapiens), sequence (P48729 2-337 limits assumed): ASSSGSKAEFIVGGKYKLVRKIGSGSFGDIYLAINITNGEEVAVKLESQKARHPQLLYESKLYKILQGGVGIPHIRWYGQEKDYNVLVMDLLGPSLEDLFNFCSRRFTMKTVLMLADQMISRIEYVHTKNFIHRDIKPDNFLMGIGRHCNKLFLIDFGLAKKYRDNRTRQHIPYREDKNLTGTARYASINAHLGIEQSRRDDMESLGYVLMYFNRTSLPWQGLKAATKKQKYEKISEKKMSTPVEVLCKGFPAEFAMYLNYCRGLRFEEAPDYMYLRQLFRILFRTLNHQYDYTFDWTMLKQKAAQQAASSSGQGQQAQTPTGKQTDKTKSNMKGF
Casein kinase I isoform gamma-1 (Homo sapiens), sequence (Q9HCP0 whole entry, looked up, canonical isoform): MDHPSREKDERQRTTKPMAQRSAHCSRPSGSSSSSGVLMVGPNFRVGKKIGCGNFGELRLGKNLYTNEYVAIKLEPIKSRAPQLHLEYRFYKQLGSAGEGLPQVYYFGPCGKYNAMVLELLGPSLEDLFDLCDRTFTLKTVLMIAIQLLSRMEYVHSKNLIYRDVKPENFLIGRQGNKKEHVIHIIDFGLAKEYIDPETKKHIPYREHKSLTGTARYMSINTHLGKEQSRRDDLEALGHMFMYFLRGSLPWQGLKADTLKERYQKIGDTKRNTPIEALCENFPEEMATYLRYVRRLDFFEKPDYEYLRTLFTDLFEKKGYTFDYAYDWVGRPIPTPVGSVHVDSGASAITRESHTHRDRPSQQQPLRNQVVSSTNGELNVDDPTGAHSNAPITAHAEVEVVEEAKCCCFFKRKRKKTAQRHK
Cyclin-dependent kinase 1 (Homo sapiens), sequence (P06493 whole entry, looked up): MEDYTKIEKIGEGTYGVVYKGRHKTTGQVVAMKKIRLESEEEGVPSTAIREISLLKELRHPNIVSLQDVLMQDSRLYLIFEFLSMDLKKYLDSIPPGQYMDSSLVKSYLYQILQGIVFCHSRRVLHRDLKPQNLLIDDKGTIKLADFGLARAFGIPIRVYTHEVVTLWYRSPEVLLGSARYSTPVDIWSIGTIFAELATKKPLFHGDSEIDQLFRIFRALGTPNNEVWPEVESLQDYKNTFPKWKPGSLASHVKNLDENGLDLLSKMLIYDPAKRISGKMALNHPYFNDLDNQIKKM
Casein kinase I isoform gamma-3 (Homo sapiens), sequence (Q9Y6M4 whole entry, looked up, canonical isoform): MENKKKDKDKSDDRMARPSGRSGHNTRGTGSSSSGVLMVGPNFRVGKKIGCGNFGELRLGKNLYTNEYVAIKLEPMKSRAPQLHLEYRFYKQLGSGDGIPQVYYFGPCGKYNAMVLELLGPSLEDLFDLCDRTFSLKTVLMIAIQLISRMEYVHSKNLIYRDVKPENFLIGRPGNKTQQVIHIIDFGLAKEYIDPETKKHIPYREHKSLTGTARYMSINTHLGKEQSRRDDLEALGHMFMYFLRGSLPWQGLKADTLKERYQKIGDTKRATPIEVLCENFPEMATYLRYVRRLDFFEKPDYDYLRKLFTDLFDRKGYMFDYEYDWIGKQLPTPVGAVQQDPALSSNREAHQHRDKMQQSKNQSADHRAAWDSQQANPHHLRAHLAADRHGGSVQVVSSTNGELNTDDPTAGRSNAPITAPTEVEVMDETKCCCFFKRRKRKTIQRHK

Structure (SMILES) | inhibition [1] [%] | inhibition [2] [%] | inhibition [3] [%] | inhibition [4] [%] | inhibition [5] [%] | inhibition [6] [%] | inhibition [7] [%] | inhibition [8] [%] | inhibition [9] [%] | inhibition [10] [%] | inhibition [11] [%] | inhibition [12] [%] | inhibition [13] [%] | inhibition [14] [%] | inhibition [15] [%] | inhibition [16] [%] | inhibition [17] [%] | inhibition [18] [%] | inhibition [19] [%] | inhibition [20] [%]
COc1cccc(COc2cc(-n3cnc4ccccc43)sc2C(N)=O)c1 | 1.53 | -0.31 | -0.86 | 0.72 | -0.49 | -2.17 | -2.7 | 1.18 | 2.68 | 2.02 | 1.17 | 0.42 | 1.21 | 0.45 | -0.26 | 0.15 | -0.04 | -0.91 | -0.85 | -1.38
NS(=O)(=O)c1ccc(-c2ccc3c(NC(=O)C4CC4)n[nH]c3c2)cc1 | 3.1 | 0.11 | -0.04 | 1.09 | -2.52 | 6.65 | 2.79 | 1.56 | 2.58 | 1 | 1.7 | 0.52 | -0.19 | 0.48 | 5.13 | 2.91 | 13.4 | 2.18 | 5.85 | 2.19
CCn1c(-c2nonc2N)nc2c(C#CC(C)(C)O)ncc(OC[C@@H]3CCCN3)c21 | 41.2 | 20.6 | 70.4 | 4.9 | 2.67 | -1.71 | -2.58 | 1.04 | 2.69 | 1.05 | 2.18 | 0.87 | 3.35 | -0.63 | 0.58 | -1.52 | -0.07 | -0.64 | -0.07 | -0.42
COc1cc2c(cc1Nc1nc(Nc3ccsc3C(N)=O)c3cc[nH]c3n1)N(C(=O)CN(C)C)CCC2 | 25 | 92.3 | 95.5 | 59.4 | 91.2 | -0.45 | 4.2 | -0.49 | 5.86 |  | -7.97 | 1.11 | 10.3 | 5.37 | 6.76 | 4.39 | 6.12 | 0.86 | -1.41 | 0.3
Fc1ccc(-c2ncn(C3CCNCC3)c2-c2ccnc(Oc3ccccc3)n2)cc1 | 2.78 | 2.36 | 1.65 | 0.82 | 0.7 | 4.72 | 30.9 | -1.52 | 4.5 | -1.96 | 2.3 | -1.46 | 10 | -3.4 | -1.98 | -3.24 | -1.87 | -2.35 | -0.94 | -3.17
NC(=O)c1sc(-n2cnc3cc(C(F)(F)F)ccc32)cc1OCc1ccccc1Br | 1.3 | 2.93 | 3.05 | 2.48 | 1.1 | 1.1 | -0.24 | 1.09 | -0.28 | 0.61 | 0.89 | 1.52 | 1.06 | 0.9 | 4.47 | 0.47 | 2.92 | 0.99 | 3.19 | -1.34
CCn1c(-c2nonc2N)nc2c(C#CC(C)(C)O)nc(O[C@@H](CN)c3ccccc3)cc21 | 68 | 85.5 | 95.6 | 1.41 | 14.8 | 1.59 | 4.15 | -0.58 | 7.01 | -0.78 | 4.43 | -0.48 | 9.88 | 4.13 | 4.92 | 2.07 | 4.12 | 2.92 | 4.27 | 3.62
